The record followed here is PubChem BioAssay (NCATS).

Test [1] addresses Cellular tumor antigen p53 (Homo sapiens) (UniProt P04637). Briefly: Primary qHTS for small molecule compounds that upregulate eGFP-tagged delta133p53alpha (in N-terminal) cells. (AID 2060322).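 Note: cells pre-induced with doxycycline then dosed without doxycycline; series mostly up to about 56 µM; 0% = DMSO vehicle and 100% = reference activator; nearly all actives have a fitted effect of over 75% in size.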 Particulars: NCI-H358 eGFP-delta133p53alpha fluorescence, 24 h; activation: stronger effect = higher value. An outline of the steps: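 NCI-H358 cells pre-induced 24 h with 10 ng/ml doxycycline for eGFP-delta133p53alpha, plated dox-free and exposed 24 h at 37C to titrated compounds. Fixed, Hoechst-stained; gated GFP peak intensity by laser scanning cytometry, normalized to DMSO (0%) and 57.5 uM 5-azacytidine (100%).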
(In general: Quantitative high-throughput screening tests each substance at several concentrations.)

Test [2] concerns the target Aldehyde dehydrogenase, mitochondrial (Homo sapiens) (UniProt P05091). Briefly: qHTS for Inhibitors of the Aldehyde Dehydrogenase Family (ALDH2) Primary screen (AID 2061308).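 Note: plate controls were vehicle for no effect and reference inhibitor for full effect; nearly all actives have a fitted effect of over 55% in size.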
The target in test [3] is Retinaldehyde dehydrogenase 3 (Homo sapiens) (UniProt P47895). The experiment in a line: qHTS for Inhibitors of the Aldehyde Dehydrogenase Family (ALDH1A3) Primary screen (AID 2061315). Note: potency is the fitted concentration of half-maximal effect.

Molecules are shown by their SMILES. Records with an inconclusive call do not appear. Values without a mark were called inactive. The source made the active and inactive calls. Calls come from the whole dose curve; as a rule, active = well fitted curve in the direction sought with a large enough effect; inconclusive = small, poorly fitted or top-dose-only effect, or another doubt; inactive = no such curve, though single readings can be large; an effect the other way counts as inactive or inconclusive.

Chain of Cellular tumor antigen p53 (Homo sapiens) (P04637 whole entry, looked up): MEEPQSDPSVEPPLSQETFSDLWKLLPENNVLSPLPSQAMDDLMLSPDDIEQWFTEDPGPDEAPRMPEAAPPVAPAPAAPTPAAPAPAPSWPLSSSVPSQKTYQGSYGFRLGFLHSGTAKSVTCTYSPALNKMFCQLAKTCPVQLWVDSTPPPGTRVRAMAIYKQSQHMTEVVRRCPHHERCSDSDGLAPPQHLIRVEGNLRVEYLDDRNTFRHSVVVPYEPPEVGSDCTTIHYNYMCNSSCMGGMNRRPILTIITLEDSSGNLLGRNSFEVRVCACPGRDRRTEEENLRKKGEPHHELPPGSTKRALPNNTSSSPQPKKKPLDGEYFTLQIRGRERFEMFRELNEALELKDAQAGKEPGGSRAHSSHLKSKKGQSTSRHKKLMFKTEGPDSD

For the molecule `CC1(C)CC[C@]2(C(=O)O[C@@H]3O[C@H](CO)[C@@H](O)[C@H](O)[C@H]3O)CC[C@]3(C)C(=CCC4[C@@]5(C)CC[C@H](O[C@H]6O[C@H](CO)[C@@H](O)[C@H](O[C@@H]7O[C@H](CO)[C@@H](O)[C@H](O)[C@H]7O)[C@H]6O)C(C)(C)C5CC[C@]43C)[C@@H]2C1` (some centres not stated), the activation in test [1] is 15.3%. Besides, the Potency entry in test [2] and in test [3] was “inactive” throughout.

Turning to `CC(O)C(O)/C=C/C=C/C(=O)O[C@@H]1C=C2COC(=O)[C@]2(O)[C@@]2(C)CCCC(C)(C)C12` (some centres not stated), in test [1], the activation is -18.3%. The Potency result in test [2] and in test [3] was “inactive” in each case.

For the molecule `CC1(C)CC[C@]2(C(=O)O)CC[C@]3(C)C(=CCC4[C@@]5(C)C[C@H](O)[C@H](O[C@@H]6O[C@H](CO)[C@@H](O)[C@H](O)[C@H]6O)[C@@](C)(CO)C5[C@H](O)C[C@]43C)[C@@H]2C1` (some centres not stated), in test [1], the activation was -13%. Besides, the Potency entry in test [2] and in test [3] was “inactive” each time.

Turning to `CC(=O)OC1C(O)C2C(C)C3=CC(=O)OC3(O)CC2C2(C)CCCC(C)(CO)C12` (configuration not stated), the activation in test [1] was 9.16%. Further, the Potency entry in test [2] and in test [3] was “inactive” throughout.

Regarding `C/C=C(\C)C(=O)OCC1OC(OCC2OC(OC3(CO)OC(CO)C(O)C3O)C(O)C(O)C2O)C(O)C(O)C1O` (configuration not stated), in test [1], the activation is -9.16%. Moreover, the Potency result in test [2] and in test [3] was “inactive” in each case.

As to `O=[N+]([O-])c1ccc(Oc2ccc3c(c2)CCC(c2ccccc2)O3)nc1` (configuration not stated), the activation in test [1] was 2.33%. Moreover, the Potency entry in test [2] and in test [3] was “inactive” throughout.

On to `COc1ccc(/C=C\C(=O)O)c(O[C@@H]2O[C@H](CO)[C@@H](O)[C@H](O)[C@H]2O)c1`, for which the activation in test [1] was -7.63%. In addition, the Potency entry in test [2] and in test [3] was “inactive” in each case.

Regarding `Cc1cc(OCCCS(C)(=O)=O)cc(C)c1-c1cccc(COc2ccc(C3=CC(=O)NS3=O)cc2)c1` (configuration not stated), in test [1], the activation is -18.3%. Besides, the Potency entry in test [2] and in test [3] was “inactive” each time.

Turning to `O=C1OC(c2ccc(O)cc2)C(O)=C1Cc1ccccc1` (configuration not stated), the activation in test [1] is -3.82%. In addition, the Potency result in test [2] and in test [3] was “inactive” each time.

For `C=C(C)[C@@H]1CC=C(COC(=O)NC(=O)c2ncn3c(=O)n(C)nnc23)CC1`, the activation in test [1] is 10%. In addition, the Potency entry in test [2] and in test [3] was “inactive” throughout.

On to `CC1(C)CC[C@]2(C(=O)O)CC[C@]3(C)C(=CCC4[C@@]5(C)C[C@@H](O)[C@H](O)C(CO)(CO)C5CC[C@]43C)C2[C@@H]1O` (some centres not stated), for which, in test [1], the activation is -9.16%. The Potency entry in test [2] and in test [3] was “inactive” in each case.

Consider `COc1c2c(c(C)c3c1C(=O)OC3)OC1(C)CC(O)C34OC(OC)(CCC3(C)C1C2)OC4(C)CO` (configuration not stated), for which the activation in test [1] is 13%. In addition, the Potency entry in test [2] and in test [3] was “inactive” throughout.

With `Clc1ccc(CN[C@H]2CCN(c3ncc(Br)cn3)C2)c(Cl)c1`, the activation in test [1] was 3.57%. Further, the Potency result in test [2] and in test [3] was “inactive” each time.

In the case of `COc1ccc(C#Cc2ccc(C(=O)N3CCC[C@@H](O)C3)c(F)c2)cc1`, the activation in test [1] is -8.04%. The Potency result in test [2] and in test [3] was “inactive” in each case.

For `CCn1cc(NC(=S)Nc2cc(Cl)ccc2OC)c(C(N)=O)n1`, the activation in test [1] is -5%. Besides, the Potency entry in test [2] and in test [3] was “inactive” in each case.

For the molecule `CCNC(=O)[C@@H]1CCCN1C(=O)[C@H](CCCN=C(N)N)NC(=O)[C@H](CC(C)C)NC(=O)[C@@H](CC(C)C)NC(=O)[C@H](Cc1ccc(O)cc1)NC(=O)[C@H](CO)NC(=O)[C@H](Cc1c[nH]c2ccccc12)NC(=O)[C@H](Cc1cnc[nH]1)NC(=O)[C@@H]1CCC(=O)N1`, the activation in test [1] is 7%. Besides, the Potency result in test [2] and in test [3] was “inactive” each time.

Turning to `C=C1CC23CC1CCC2C12OC(=O)C(C)(C(O)C(O)C1O)C2C3C(=O)O` (configuration not stated), the activation in test [1] is 2.68%. For the same molecule, the Potency entry in test [2] and in test [3] was “inactive” in each case.

Consider `COC(=O)CC(O)C1OC(c2ccccc2)C(O)C1O` (configuration not stated), for which the activation in test [1] is -2.29%. Further, the Potency result in test [2] and in test [3] was “inactive” throughout.

Regarding `C=C1C(=O)OC2C=C(C)CC/C=C(\CO)CC(O)C12` (configuration not stated), the activation in test [1] is 9.92%. The Potency entry in test [2] and in test [3] was “inactive” each time.

On to `C=CC(C)(O)CO[C@@H]1O[C@H](CO)[C@@H](O)[C@H](O)[C@H]1O` (some centres not stated), for which, in test [1], the activation was -16%. In addition, the Potency entry in test [2] and in test [3] was “inactive” each time.

Regarding `C[C@]1(OC(=O)/C=C/c2ccccc2)C[C@H](O)[C@]2(O)C=CO[C@@H](O[C@@H]3O[C@H](CO)[C@@H](O)[C@H](O)[C@H]3O)C12` (some centres not stated), the activation in test [1] is -18.3%. Also, the Potency result in test [2] and in test [3] was “inactive” throughout.

As for `OCC1OC(Oc2cc(O)cc(/C=C/c3ccc(O)cc3)c2)C(O)C(O)C1O` (configuration not stated), in test [1], the activation was -15.3%. Moreover, the Potency result in test [2] is “inactive”. The Potency in test [3] was 3.55 µM (active).

In the case of `CC1(C)CC2C(O)C3=C(CC(C)(O)C2C1)C(=O)OC3O` (configuration not stated), in test [1], the activation is 1.79%. For the same molecule, the Potency result in test [2] and in test [3] was “inactive” throughout.

`COc1cc(/C=C/C(=O)O[C@@H]2C[C@](O)(C(=O)O)C[C@@H](O)[C@H]2O)ccc1O`: the activation in test [1] is 3.57%. The Potency result in test [2] and in test [3] was “inactive” throughout.
